Compound activity as filed in PubChem BioAssay.
Rac1 mut GTP: modulators of GTP binding to human Rac1 activated mutant; actives 0.11% (n = 190,000); GST-Rac1 activated beads, fluorescent GTP binding, flow cytometry; actives lie on both sides; 100% means binding = to untreated wells; P63000; percent activity (GTP binding), % at 10 µM;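 active = GTP binding at least 20 percentage points away from the 100% baseline, in either direction, so actives lie on both sides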
Rab2 wt GTP: changes GTP binding to wildtype dog Rab2A, up or down; GST-Rab2 wt beads, Bodipy-GTP binding, flow cytometry; GTP binding activity, % at 10 µM; actives 0.19% (n = 190,000); AID 760;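 active = GTP binding activity at least 20 points away from 100%, either lowered or raised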;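 also: 0% = beads with excess unlabeled GTP and 100% = no-compound control corrected for plate trend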
Cdc42 wt GTP: modulators (inhibitors or activators) of GTP binding to human Cdc42 wildtype | P60953 | GST-Cdc42 beads, Bodipy-GTP binding, flow cytometry; actives lie on both sides | percent activity (GTP binding), % at 10 µM | actives 0.2% (n = 190,000);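 active = percent activity GTP binding at least 20 points away from the 100% baseline, either down as inhibitor or up as activator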;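 also: median bead fluorescence of bound Bodipy-FL-GTP at 100 nM; 0% = excess unlabeled GTP control and 100% = no compound control; below 100% means less GTP binding so inhibitor and above means activator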
Target sequence (P60953 whole entry, looked up): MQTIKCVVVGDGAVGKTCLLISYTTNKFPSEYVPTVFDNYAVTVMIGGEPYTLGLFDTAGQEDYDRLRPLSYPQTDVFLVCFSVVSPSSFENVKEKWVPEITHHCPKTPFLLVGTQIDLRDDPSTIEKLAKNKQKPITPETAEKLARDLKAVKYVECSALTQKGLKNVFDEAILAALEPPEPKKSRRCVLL
HRas wt GTP bind: modulators of GTP binding to human HRas wildtype. P01112. GST-Ras wt beads, Bodipy-FL-GTP binding, flow cytometry; actives lie on both sides. GTP binding activity, % at 10 µM. actives 0.14% (n = 190,000). AID 759;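 active = GTP binding activity at least 20% away from the 100% baseline, either lowered as inhibitor or raised as activator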;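 also: 0% = unlabeled GTP competition control and 100% = no-compound control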
Target sequence (P01112 whole entry, looked up): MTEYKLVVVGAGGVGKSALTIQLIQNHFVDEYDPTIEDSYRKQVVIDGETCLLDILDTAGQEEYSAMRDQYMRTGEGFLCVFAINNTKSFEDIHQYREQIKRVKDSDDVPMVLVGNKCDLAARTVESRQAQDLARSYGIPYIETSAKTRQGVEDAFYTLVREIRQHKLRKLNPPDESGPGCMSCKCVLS
Rab7 wt GTP bind: modulators of GTP binding to dog Rab7 wildtype GTPase; actives 0.055% (n = 190,000); GTP binding activity (percent of control), % at 10 µM; GST-Rab7 beads, fluorescent GTP binding, flow cytometry; actives lie on both sides; untreated = 100%, excess cold GTP = 0%;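 active = fluorescent GTP binding to Rab7 beads changed by at least 20 points from the 100% baseline, either direction, mostly lower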;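 also: median green fluorescence of bound Bodipy-FL-GTP per Rab7 bead population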
Rac1 wt modul: human Rac1 wildtype GTP binding, inhibitors and activators; AID 757; GTP binding activity (% of control), % at 10 µM; GST-Rac1 beads, fluorescent GTP binding, flow cytometry; actives lie on both sides; 0 = cold GTP competed, 100 = untreated; actives 0.27% (n = 190,000);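 active = GTP binding activity at least 20 points away from the 100% control level, either lower or higher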
Starred values were filed as active, the others as inactive; [ ] = dose if it differs, or a comment. Hits are enriched below; roughly 0.4% of the tested compounds scored in any of these assays.

SMILES	Rac1 mut GTP	Rab2 wt GTP	Cdc42 wt GTP	HRas wt GTP bind	Rab7 wt GTP bind	Rac1 wt modul
O=C(Nc1cccc(Cl)c1)Nc1ccnc(-c2cccnc2)n1	85	67*	64*	67*	93	77*
N#CCCN(/N=C/c1cccnc1)C1=NS(=O)(=O)c2ccccc21	95	87	89	87	96	85
Cc1cc(C)nc(N/N=C2/CCCC/C2=C\c2ccccc2)n1	95	93	98	92	90	94
COC(=O)c1cccn(CC(=O)c2ccc(Cl)cc2)c1=O	94	94	100	99	100	100
COc1ccc(CNC(=O)CSc2n[nH]c(C)c2[N+](=O)[O-])cc1	103	99	101	101	101	103
O=C1NC(=Nc2ccc(O)cc2)S/C1=C/c1ccco1	93	93	95	93	94	95
CC(CCc1ccccc1)NCC(O)COc1ccccc1 (centres undefined)	96	101	99	98	107	100
COc1cc(/C=N/Nc2nncn2/N=C/c2ccc(O)c(OC)c2)ccc1O	86	79*	77*	76*	91	75*
COc1ccccc1CC(=O)NCCc1ccc(S(N)(=O)=O)cc1	102	103	108	103	100	111
Cc1c(C(=O)N/N=C/c2ccc(O)c(Br)c2)sc(N)c1C#N	92	79*	89	80	93	76*
CCOC(=O)N1CCN(/C=C(\C#N)c2nc3ccccc3s2)CC1	118	129*[activator]	114	121*[activator]	120*[activator]	124*[activator]
O=S1(=O)N=C(N(CCO)/N=C/C=C/c2ccccc2)c2ccccc21	80	72*	79*	70*	84	61*
O=C(NCC(=O)N1CCN(S(=O)(=O)/C=C/c2ccccc2)CC1)c1ccccc1F	97	97	96	96	101	97
O=C(COC(=O)/C=C/c1cccs1)Nc1ccc2ccccc2c1	76*	76*	73*	80	81	74*
O=c1c2ccccc2nc2ccc(NCc3ccco3)nn12	92	79*	87	82	93	93
O=C(O)c1ccc(/C=N/NC(=O)c2cc(-c3ccc4c5c(cccc35)CC4)n[nH]2)cc1	91	80	78*	84	92	76*
COc1cc2[nH]c(=S)nc(NCCc3ccc(S(N)(=O)=O)cc3)c2cc1OC	61*	37*	32*	35*	81	40*
Cc1nc2cccc(C)n2c(=O)c1Cl	101	110	113	109	105	120*[activator]
COc1cc2[nH]c(=S)nc(NC3CCCC3)c2cc1OC	70*	60*	58*	60*	74*	51*
Cc1nc(-c2cnn(-c3ccccc3)c2)c2cc(C)oc2n1	79*	75*	70*	72*	80	77*
COc1ccc2nc(C)cc(SCC(=O)N/N=C/c3ccc(O)c(O)c3)c2c1	82	68*	69*	72*	91	79*
COc1ccc(S(=O)(=O)n2oc(=O)cc2-c2ccccc2)cc1	90	79*	79*	83	89	94
CCOC(=O)C1=NN(C(=O)c2ccc(OC)cc2)C(O)(c2ccc(Cl)cc2)C1 (centres undefined)	98	96	100	98	95	99
COc1ccc(Cn2c(N)c(C#N)c3nc4ccccc4nc32)cc1	97	97	99	96	99	99
COc1cc(C)c2c(c1C=O)Oc1c(c(C)c(O)c3c1C(O)OC3=O)OC2=O (centres undefined)	76*	80	78*	81	84	80
SMILES	Rac1 mut GTP	Rab2 wt GTP	Cdc42 wt GTP	HRas wt GTP bind	Rab7 wt GTP bind	Rac1 wt modul
Cc1cc(=O)[nH]c2c(N=Nc3ccc(O)cc3)c(N)nn12	79*	64*	60*	63*	84	56*
CCn1c(NCc2cccs2)nc2ccccc21	99	99	105	100	97	106
O=C(COc1ccccc1-c1ccccc1)N/N=C/c1ccncc1	55*	61*	60*	59*	58*	55*
Cc1ccc(NC(=O)C(C)NS(=O)(=O)c2ccc(F)cc2)cc1C (centres undefined)	101	105	104	103	111	113
COC(=O)c1nnn(CC(=O)NC(=O)Nc2cccc(Cl)c2C)c1C(=O)OC	93	94	95	95	93	91
O=C(NC1CCCCCC1)c1cc(=O)[nH]c2ccc(S(=O)(=O)N3CCOCC3)cc12	100	94	97	96	92	98
COc1ccc(/C=C2\CCCC3C2=NN(C(=O)c2scnc2C)C3c2ccc(OC)c(OC)c2)cc1OC (centres undefined)	85	66*	66*	67*	88	81
O=C(COC(=O)c1cc2ccccc2o1)c1ccccc1	101	98	98	99	98	102
O=C(O)c1ccccc1SCc1ccc2c(c1)OCO2	127*[activator]	127*[activator]	135*[activator]	123*[activator]	121*[activator]	135*[activator]
CCC(SC1=N/C(=C/c2ccccc2)C(=O)N1c1ccccc1)C(=O)Nc1cc(C)on1 (centres undefined)	101	102	102	99	101	102
COCCNc1nc2c(c(=O)n(Cc3ccc(OC)cc3)c(=O)n2C)n1C	95	95	94	92	93	94
O=S(=O)(NCCOCC(F)(F)C(F)F)c1ccc2oc3ccccc3c2c1	94	98	97	97	98	97
N#C/C(=C\c1ccco1)c1nc2ccccc2s1	99	99	98	100	96	100
COc1ccc(CNC(=O)c2ccccc2C(=O)O)cc1	106	102	103	100	101	110
CCOCCCNC(=O)/C(C#N)=C/c1ccc([N+](=O)[O-])o1	98	105	100	102	104	101
Cc1cccc(Nc2nc(NCc3ccco3)c3ccccc3n2)c1	85	72*	84	85	79*	88
COc1ccccc1/C=C/C(=O)OCc1nc2ccccc2c(=O)[nH]1	96	94	97	99	101	102
CCCCOC(=O)CSC(=S)N(C)Cc1cccs1	101	104	102	103	100	100
Cc1ccc(C)n1N1C(=O)/C(=C\c2ccc(Cl)cc2)SC1=S	91	92	92	95	96	92
